Compounds without any hit were thinned out: in the full panel of roughly 83,000, 20% have a hit.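 Each cell line was grown in a 96-well plate and treated with one concentration of compound for 48 hours. Values below 10 were considered active.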 A number with no mark means an inactive call. Active and inactive are the calls of the source.
The compounds below were run on HOP-92 NSCLC (assay: NCI-60 one-dose screen, 48 h (100 = growth as untreated, 0 = no growth, -100 = all killed)). Settings: 10 µM unless noted.
`N#CC1=C(N)Oc2c(c(N)nn2-c2ccccc2)C1c1ccc(Cl)cc1Cl` (configuration not stated) was tested, and the growth was 86.9%. `C=C(C)[C@@H]1CC[C@]2(C=O)CC[C@]3(C)[C@H](CC[C@@H]4[C@@]5(C)C/C(=C/c6cccnc6)C(=O)C(C)(C)[C@@H]5CC[C@]43C)[C@@H]12` gave a growth of 83.9%. `C=C(C)[C@@H]1CC[C@]2(C(=O)N3CCN(CC)CC3)CC[C@]3(C)[C@H](CC[C@@H]4[C@@](C)(CCC(=O)N5CCN(CC)CC5)[C@H](C(=C)C)CC[C@]43C)[C@@H]12` gave a growth of 52.2%. `CCN1CCN(C(=O)[C@]23CCC(C)(C)C[C@H]2C2=CC[C@@H]4[C@@]5(C)CC/C(=N/O)C(C)(C)[C@@H]5CC[C@@]4(C)[C@]2(C)CC3)CC1` gave a growth of 52.7%. For `N#CC1=C(N)Oc2c(sc3c(F)cccc23)C1c1ccc(Cl)cc1` (configuration not stated), the growth was 36.9%. `O=C1c2cccc3cccc(c23)C(=O)N1CC#Cc1ccc2c3c(cccc13)C(=O)N(CCN1CCNCC1)C2=O` was tested, and the growth was 87.7%. `C=C(C)[C@@H]1CC[C@]2(/C=N/Nc3ccncc3)CC[C@]3(C)[C@H](CC[C@@H]4[C@@]5(C)CCCNC(C)(C)[C@@H]5CC[C@]43C)[C@@H]12` showed a growth of 55.6%. In the case of `Cc1ccnc2c(OCc3ccccc3)cccc12`, the growth is reported as 53.4%. In the case of `C=CC(=O)N[C@H](Cc1ccc(-c2cc(Cl)cc(Cl)c2)cc1)[C@H](O)[C@@H](O)C(=O)O`, the growth is reported as 84.4%. With `C=COCCCCCCCCCCCCCCCCCC` the growth was 75.6%. `COc1cc2ncnc(Nc3ccc(Oc4ccnc(C)c4)c(C)c3)c2cc1NC(=O)CC1CCSS1` (configuration not stated) was tested, and the growth was 62.6%. Compound `CN1CCN(c2nc(-c3csc(-c4cccs4)n3)cc3ccccc23)CC1` has a growth of 23%. `O=C(O[C@@H]1Cc2c(O)cc(O)cc2O[C@@H]1c1cc(O)c(O)c(O)c1)c1cc(O)c2c(c1)OCO2` was tested, and the growth was 95.1%. With `C/C(Cc1ccc(Cl)cc1)=C(/c1ccc(Cl)cc1)c1ccc(OCCN2CCCC2)cc1` the growth was 60.8%. In the case of `Cc1cc(N(CCCNc2ccnc3cc(Cl)ccc23)Cc2ccco2)nc(N2CCOCC2)n1`, the growth is reported as 51.8%. For `Cc1ccccc1-c1nc(C(Cl)Cl)nc2cc(-c3ccccc3)nn12`, the growth was 45.8%. `O=C1/C(=C\C(Cl)=C/c2ccc([N+](=O)[O-])cc2)SC(=S)N1CCc1ccc(O)cc1` was tested, and the growth was -3.03% (active). `Brc1ccc2c(c1)c(-c1nc(-c3c[nH]c4ncccc34)cs1)cn2CCCN1CCCCC1` showed a growth of 31.7%. `Cn1c(/C(C#N)=C/c2ccc3ccccc3c2)cc2ccccc21` gave a growth of 64.8%. In the case of `CN(CSc1ccc(Cl)cc1)c1ccc(CSc2ccc(Cl)cc2)cc1`, the growth is reported as 57.2%. In the case of `CCNCCCn1c2c(c3ccc([N+](=O)[O-])cc3c1=O)C(=O)c1cc(OC)cnc1-2`, the growth is reported as -11.5% (active). With `CC1(C)NC2=C(C(Nc3cccnc3)N1)C(c1ccc([N+](=O)[O-])cc1)C(C(=O)c1ccc(N=[N+]=[N-])cc1)O2` (configuration not stated) the growth was 94%. `COc1ccc(C2C(C#N)=C(N)Oc3c2sc2c(F)cccc32)cc1` (configuration not stated) showed a growth of 41.7%. `COc1cc(-c2cc3ncccc3c3[nH]c(=O)c4cccnc4c23)cc(OC)c1OC` was tested, and the growth was 30.6%. With `CCCCC/C(=C\c1ccccc1)C1OC(C)C(C)O1` (configuration not stated) the growth was 95%. `COc1ccc2c(c1)c(-c1nc(-c3c[nH]c4ncccc34)cs1)cn2CCNC(=O)OC(C)(C)C` was tested, and the growth was 54.9%. In the case of `COc1cc(/C=C/c2cc(/C=C/c3ccc(O)c(OC)c3)n(-c3ccccc3)c(=O)n2)ccc1O`, the growth is reported as 78.8%. `CCN1CCN(C(=O)[C@]23CC[C@@H](C)[C@H](C)[C@H]2C2=CC[C@@H]4[C@@]5(C)C/C(=C/c6cccc(OC)c6OC)C(=O)C(C)(C)[C@@H]5CC[C@@]4(C)[C@]2(C)CC3)CC1` showed a growth of 46.9%. `COc1cc2c(cc1-c1c(C)noc1C)ncc1nc(C3CCCCC3)n([C@@H](C)COC(F)F)c12` was tested, and the growth was 27.7%. `CC(=O)OC[C@]12CC[C@@H](/C(C)=N/O)[C@@H]1[C@H]1CC[C@@H]3[C@@]4(C)CCCNC(C)(C)[C@@H]4CC[C@@]3(C)[C@]1(C)CC2` showed a growth of 66.9%. For `Brc1cnc2[nH]cc(-c3nnc(-c4ccccc4)o3)c2c1`, the growth was 74.7%. For `COc1ccc2[nH]c(-c3ccc(Cl)cc3)cc(=O)c2c1`, the growth was 88.6%.
